# Test results reported in PubChem BioAssay (EPA / NIEHS).
# Inconclusive results are not listed. Activity calls are given as the source filed them. The calls were made as follows: active = hit-call score of the fitted dose curve at least 0.9, where 1 is the maximum; inconclusive = response in the unintended direction; inactive = score below 0.9.
# Molecular target: human RAR-related Orphan Receptor gamma (RORg), RORC (gene 6097) (UniProt P51449)
# Assay: ATG_RORg_TRANS: Attagene TRANS-FACTORIAL HepG2 Assay for human RAR-related Orphan Receptor gamma (RORg) (AID 2283011)
# Procedure: ATG_TRANS is a cell-based, multiplexed-readout assay that uses HepG2, a human liver cell line, with measurements taken at 24 hours after chemical dosing in a 24-well plate.ATG_RORg_TRANS is one of 30 assay component(s) measured or calculated from the ATG_TRANS assay. It is designed to make measurements of mRNA induction, a form of inducible reporter, as detected with fluorescence intensity signals by Reverse transcription polymerase chain reaction (RT-PCR) and Capillary electrophoresis technology.Data from the assay component ATG_RORg_TRANS was analyzed into 1 assay endpoint. This assay endpoint, ATG_RORg_TRANS, was analyzed in the positive analysis fitting direction relative to DMSO as the negative control and baseline of activity. Using a type of inducible reporter, measures of mRNA for gain-of-signal activity can be used to understand the reporter gene at the transcription factor-level as they relate to the gene RORC. Furthermore, this assay endpoint can be referred to as a primary readout, because this assay has produced multiple assay endpoints where this one serves a reporter gene function. To generalize the intended target to other relatable targets, this assay endpoint is annotated to the nuclear receptor intended target family, where the subfamily is orphan.
# Human liver HepG2 cells are transiently transfected with multiple reporter transcription units (MRTUs) in 6-well plates using FuGene 6 reagent (Roche; 3 ml FuGene/1 mg DNA). The MRTU constructs are regulated by a cis-regulating element (promoter). […] A major difference between the CIS and TRANS system is that in CIS activities of endogenous TFs are measured, whereas the TRANS assay evaluates changes in activities of exogenous, chimeric NR-Gal4 proteins. […] At the end of 24 hour incubation, total RNA was isolated using TriZol reagent (Invitrogen). The isolated RNA is then reverse-transcribed using oligo(dT) primer and Mo-MLV reverse transcriptase (Invitrogen) with DNAse I (Ambion) treatment for 30 min. The one-tenth of the produced cDNA was amplified by PCR using Taq DNA polymerase (Invitrogen) and two reporter sequence-specific primers. The PCR products were fluorescently labeled by primer extension with 6-arboxyfluorescein (6-FAM) 5'-labeled reporter sequence-specific primer (2 min at 95 C, 20 s at 68 C and 10 min at 72 C) and these products were digested with 5U of HpaI (New England Biolabs) for 2h at 37 C. The fragments were purified using Qiaquick PCR columns (Qiagen), analyzed on an ABI 3130xL genetic analyzer (Applied Biosystems) with peak positions identified by using a set of X-rhodamine (ROX)-labeled MapMarker1000 molecular weight standards (BioVentures). The raw capillary electrophoresis data was processed using Attagraph software (Attagene).
# human RAR-related Orphan Receptor gamma (RORg), RORC (gene 6097), sequence (P51449 whole entry, looked up): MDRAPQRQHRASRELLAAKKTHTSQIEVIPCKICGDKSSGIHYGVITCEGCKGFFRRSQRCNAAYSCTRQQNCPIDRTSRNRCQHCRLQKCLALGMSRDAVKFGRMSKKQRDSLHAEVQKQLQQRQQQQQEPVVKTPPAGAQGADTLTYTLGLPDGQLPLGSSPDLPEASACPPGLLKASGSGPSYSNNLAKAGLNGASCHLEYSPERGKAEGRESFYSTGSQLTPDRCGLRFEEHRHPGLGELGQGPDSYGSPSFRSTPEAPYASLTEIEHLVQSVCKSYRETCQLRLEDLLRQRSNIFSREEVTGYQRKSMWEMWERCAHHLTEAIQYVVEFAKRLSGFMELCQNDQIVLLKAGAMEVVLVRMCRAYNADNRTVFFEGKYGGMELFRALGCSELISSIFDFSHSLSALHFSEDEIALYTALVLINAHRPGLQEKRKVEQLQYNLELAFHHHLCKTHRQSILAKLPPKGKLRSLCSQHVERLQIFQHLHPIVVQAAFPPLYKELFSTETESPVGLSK
row,Compound,outcome
1,Cc1cc(=O)[nH]c(=S)[nH]1,inactive
2,COc1ccc(C)cc1N,inactive
3,NS(=O)(=O)c1cc2c(cc1Cl)NCNS2(=O)=O,inactive
4,O=[N+]([O-])C(CO)(CO)CO,inactive
5,CCOc1ccc2c(c1)C(C)=CC(C)(C)N2,inactive
6,COc1cc(S(=O)(=O)O)c(C)cc1N=Nc1c(O)ccc2cc(S(=O)(=O)O)ccc12,inactive
7,FC(F)(F)C(F)(F)C(F)(F)C(F)(F)C(F)(F)C(F)(F)CCI,inactive
8,C[C@]12C=CC(=O)C=C1CC[C@@H]1[C@@H]2C(=O)C[C@@]2(C)[C@H]1CC[C@]2(O)C(=O)CO,inactive
9,CC(=O)OC/C=C(\C)CCC=C(C)C,inactive
10,Cc1cccc(C)c1O,inactive
11,CNC(=O)[C@H]1O[C@@H](n2cnc3c(NCc4cc(Cl)ccc4OCc4cc(C)no4)ncnc32)[C@H](O)[C@@H]1N,inactive
12,CCCCc1ccc2c(n1)[C@@H](c1ccc(OC)cc1C[C@H](C)C(=O)O)[C@H](C(=O)O)[C@H]2c1ccc2c(c1)OCO2,inactive
13,CC(C)c1ccc(C(=O)N=C(N)N)cc1S(C)(=O)=O,inactive
14,Nc1nc(N)c2nc(CNc3ccc(C(=O)N[C@@H](CCC(=O)O)C(=O)O)cc3)cnc2n1,inactive
15,O=c1c(O)c(-c2ccc(O)c(O)c2)oc2cc(O)cc(O)c12,inactive
16,CCCCCCCCCCCCCCCCCC(=O)O,inactive
17,Cc1cc(NC(=O)C(=O)O)cc(C)c1Oc1ccc(O)c2c1CCC2,inactive

row,Compound,outcome
1,Cc1ccc(C(C)C)c(O)c1,inactive
2,Nc1ccc2c(c1)C(=O)c1ccccc1C2=O,inactive
3,NCC1(Cc2noc(=O)[nH]2)CCCCC1,inactive
4,CC1(C)CC(N=C=O)CC(C)(CN=C=O)C1 (centres undefined),inactive
5,Cc1ccc2ncccc2c1,inactive
6,CC=Cc1ccc(O)c(OC)c1,inactive
7,CCCCN(CCCC)CCCC,inactive
8,Nc1ccc(S(=O)(=O)c2ccc(N)cc2)cc1,inactive
9,Cc1oc(-c2ccccc2)nc1CCOc1cccc2c1ccn2CCC(=O)O,inactive
10,CN1CCCC1=O,inactive
11,CCCCC(CC)COC(=O)CC(C(=O)OCC(CC)CCCC)S(=O)(=O)O (centres undefined),inactive
12,CNCc1cc(F)ccc1Oc1ccc(Cl)c(Cl)c1,inactive
13,O=C(N[C@@H](Cc1ccccc1)[C@@H](O)C(=O)N1C[C@@H](O)[C@@H](O)C1)c1cc2cc(Cl)ccc2[nH]1,inactive
14,CCOC(=O)C(C)(C)Oc1ccc(Cl)cc1,inactive
15,C[Si]1(C)O[Si](C)(C)O[Si](C)(C)O[Si](C)(C)O1,inactive
16,O=C(O)CCCCC(=O)O,inactive
17,COc1cc(C=O)ccc1O,inactive
